Values without a mark were called inactive. Inconclusive results are not listed. Calls of active or inactive are those of the source. Unless noted, the call rests on the fitted dose curve; in most records, active means well fitted curve in the direction sought with a large enough effect in the repeat runs; inconclusive means weak or mixed curves; inactive means no such curve, though single readings can be large; an effect the other way counts as inactive or inconclusive.

Experiment [1] can be described thus: qHTS assay to test for compound auto fluorescence at 535 nm (green) in HEK293 cells (AID 720680).
The nature of experiment [2]: qHTS assay to test for compound auto fluorescence at 460 nm (blue) in HEK293 cell free culture (AID 720681). A digest of the protocol: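 Blue fluorescence (Ex 405/Em 460 nm, triamterene-equivalent) was read immediately after pin transfer of compound or DMSO into medium (DMEM, 10% FBS) without cells.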
A short description of experiment [3]: qHTS assay to test for compound auto fluorescence at 535 nm (green) in HEK293 cell free culture (AID 720682). A digest of the protocol:
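Green-label autofluorescence (485 nm excitation, 535 nm emission) measured on compound added to cell-free culture medium (DMEM, 10% FBS). Output is expressed relative to fluorescein.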

Experiment [4] is described as follows: qHTS assay to test for compound auto fluorescence at 590 nm (red) in HEK293 cell free culture (AID 720683). In outline: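 Red-channel autofluorescence of compounds in culture medium (DMEM, 10% FBS), no cells, measured at 540/590 nm. Rose Bengal sodium is the reference fluorophore for equivalence.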
A short description of experiment [5]: qHTS assay to test for compound auto fluorescence at 590 nm (red) in HepG2 cell free culture (AID 720684). A digest of the protocol: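 Cell-free; medium MEM + 10% FBS; compound or DMSO added by pintool; read Ex 540/Em 590 nm; Rose Bengal sodium as red reference fluorophore.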
Experiment [6] can be described thus: qHTS assay to test for compound auto fluorescence at 460 nm (blue) in HepG2 cell free culture (AID 720685). In outline:
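Cell-free plates of MEM plus 10% FBS received 23 nL compound or DMSO vehicle; blue-channel (405/460 nm) intensity scored against triamterene as reference fluorophore.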

Experiment [7] is described as follows: qHTS assay to test for compound auto fluorescence at 535 nm (green) in HepG2 cell free culture (AID 720686).
Experiment [8] is described as follows: qHTS assay to test for compound auto fluorescence at 460 nm (blue) in HepG2 cells (AID 720687). In outline: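 Blue-channel autofluorescence (Ex/Em 405/460 nm, triamterene-equivalent) was measured after 1 hr compound exposure at 37 C, 5% CO2. Cells were HepG2, plated overnight at 37 C in MEM plus 10% FBS.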
Experiment [9] has as its target Glucocorticoid receptor (Homo sapiens) (UniProt P04150). In words: qHTS assay to identify small molecule agonists of the glucocorticoid receptor (GR) signaling pathway (AID 720691; active means well fitted activation curve with a large enough effect in the signal ratio in the repeat runs, not every such curve was filed as active; the % refers to the signal ratio). A digest of the protocol: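 HeLa GR-bla reporter line; cells pre-incubated 4 h, compound in DMSO 18 h at 37 C; LiveBLAzer B/G FRET substrate 2 h RT; fluorescence intensity read-out.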

Experiment [10] has the same target. Briefly: qHTS assay to identify small molecule antagonists of the glucocorticoid receptor (GR) signaling pathway (AID 720692; active means well fitted inhibition curve with a large enough effect in the signal ratio in the repeat runs, not every such curve was filed as active; the % refers to the signal ratio). A digest of the protocol:
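Read-out: beta-lactamase FRET substrate fluorescence, 2 h at room temperature, in HeLa cells stably carrying a GRE-driven bla reporter. Compounds were co-incubated with 5 nM dexamethasone agonist (final) for 18 h at 37 C.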

Experiment [11] in a line: qHTS assay to identify small molecule antagonists of the glucocorticoid receptor (GR) signaling pathway - cell viability counter screen (AID 720693). Further: nearly all actives have a fitted effect of over 55% in size.
The nature of experiment [12]: qHTS assay for identifying genotoxic compounds that show differential cytotoxicity against isogenic chicken DT40 cell lines with known DNA damage response pathways - wild type cell line (AID 743012). Further: nearly all actives have a fitted effect of over 60% in size. A digest of the protocol: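 CellTiter-Glo luminescence readout of viability in wild type DT40 cells after 40 h compound exposure at 37 C/5% CO2; 300 cells/well; reagent incubated 30 min at room temperature before reading.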

Experiment [13] is described as follows: qHTS assay for identifying genotoxic compounds that show differential cytotoxicity against isogenic chicken DT40 cell lines with known DNA damage response pathways - Rev3 mutant cell line (AID 743014). Further: nearly all actives have a fitted effect of over 55% in size. Further: potency means the concentration at half of the fitted maximal effect.
The nature of experiment [14]: qHTS assay for identifying genotoxic compounds that show differential cytotoxicity against isogenic chicken DT40 cell lines with known DNA damage response pathways - Rad54/Ku70 mutant cell line (AID 743015). Further: nearly all actives have a fitted effect of over 60% in size.
Experiment [15] in a line: qHTS assay to identify small molecule antagonists of the androgen receptor (AR) signaling pathway - cell viability counter screen (AID 743033; further: nearly all actives have a fitted effect of over 45% in size).
Experiment [16] is described as follows: qHTS assay to identify small molecule antagonists of the androgen receptor (AR) signaling pathway using the MDA cell line - cell viability counter screen (AID 743041; further: nearly all actives have a fitted effect of over 45% in size). In outline: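 Viability read by CellTiter-Fluor fluorescence in the same wells as the antagonist screen, added after 15.5 h of a 16 h, 37C exposure. Human breast carcinoma MDA-kb2 AR-luc cells, compounds co-dosed with agonist R1881.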

Sequence of Glucocorticoid receptor (Homo sapiens) (P04150 whole entry, looked up): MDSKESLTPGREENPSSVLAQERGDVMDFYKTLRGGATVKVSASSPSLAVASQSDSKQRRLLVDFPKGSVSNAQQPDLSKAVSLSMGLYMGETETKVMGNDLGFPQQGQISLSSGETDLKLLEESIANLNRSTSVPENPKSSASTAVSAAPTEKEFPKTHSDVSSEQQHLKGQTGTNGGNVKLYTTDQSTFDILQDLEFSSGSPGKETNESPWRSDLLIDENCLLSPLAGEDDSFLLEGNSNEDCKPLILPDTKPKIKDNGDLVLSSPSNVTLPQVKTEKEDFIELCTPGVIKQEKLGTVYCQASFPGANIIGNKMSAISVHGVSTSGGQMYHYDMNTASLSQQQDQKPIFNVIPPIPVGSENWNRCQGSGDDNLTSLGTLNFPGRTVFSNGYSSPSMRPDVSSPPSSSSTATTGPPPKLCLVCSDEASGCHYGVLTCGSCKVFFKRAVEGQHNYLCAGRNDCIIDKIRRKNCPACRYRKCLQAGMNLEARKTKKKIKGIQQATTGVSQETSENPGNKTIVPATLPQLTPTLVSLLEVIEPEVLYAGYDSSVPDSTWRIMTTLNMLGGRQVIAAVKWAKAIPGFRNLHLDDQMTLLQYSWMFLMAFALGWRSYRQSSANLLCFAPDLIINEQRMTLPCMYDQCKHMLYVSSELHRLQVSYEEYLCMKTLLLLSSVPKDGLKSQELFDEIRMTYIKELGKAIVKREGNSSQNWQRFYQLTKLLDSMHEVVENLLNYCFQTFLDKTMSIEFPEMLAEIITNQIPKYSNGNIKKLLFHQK

For the compound `CC1=NN(c2ccc(S(=O)(=O)O)cc2)C(=O)C1N=Nc1ccccc1` (stereo not drawn), the result in experiment [1], in experiment [2], in [3], in [4], in experiment [5] and in experiment [6] was inactive. Besides, the outcome in experiment [7], in experiment [8], in [10] and in [15] was inactive. Further, the Potency entry in experiment [9], in [11], in experiment [12], in experiment [13] and in experiment [14] was “inactive” throughout.

For `O=c1[nH]c(=O)c2[nH]c(=O)[nH]c2[nH]1`, the outcome in experiment [1], in [2], in experiment [3], in experiment [4], in [5] and in experiment [6] was inactive. The compound was called inactive in [7], in experiment [8], in experiment [10], in experiment [15] and in experiment [16]. Further, the Potency entry in [9], in experiment [11], in experiment [12], in experiment [13] and in experiment [14] was “inactive” in each case.

Turning to `CN(C)CCOCCN(C)CCO`, the compound was classed as inactive in experiment [1], in experiment [2], in experiment [3], in experiment [4], in experiment [5] and in experiment [6]. For the same compound, the outcome in experiment [7], in experiment [8], in experiment [10], in experiment [15] and in experiment [16] was inactive. The Potency entry in experiment [9], in experiment [11], in experiment [12], in experiment [13] and in experiment [14] was “inactive” in each case.

Take `C[N+](C)(C)CC(O)CCl` (stereo not drawn): the compound was classed as inactive in [1], in experiment [2], in experiment [3], in experiment [4], in experiment [5] and in experiment [6]. In addition, the result in experiment [7], in experiment [8], in experiment [10], in [15] and in [16] was inactive. Moreover, the Potency result in [9], in experiment [11], in experiment [12], in experiment [13] and in [14] was “inactive” each time.

Consider `CC(Cl)COP(=O)(OCC(C)Cl)OCC(C)Cl` (stereo not drawn), for which the outcome in experiment [1], in experiment [2], in [3], in [4], in experiment [5] and in [6] was inactive. Besides, the result in [7], in experiment [8], in experiment [10], in experiment [15] and in [16] was inactive. Further, the Potency entry in experiment [9] and in experiment [11] was “inactive” throughout. The Potency in experiment [13] was 54.2 µM (active).

As for `CCC(CO)CO`, the compound was called inactive in experiment [1], in [2], in [3], in experiment [4], in experiment [5] and in experiment [6]. In addition, the outcome in [7], in [8], in experiment [10], in [15] and in [16] was inactive. The Potency entry in experiment [9], in experiment [11], in experiment [12] and in experiment [14] was “inactive” each time.

As to `CC(C)COC(=O)CC(C(=O)OCC(C)C)S(=O)(=O)O` (stereo not drawn), the call in experiment [1], in experiment [2], in experiment [3], in experiment [4], in experiment [5] and in experiment [6] was inactive. Besides, the call in experiment [7], in experiment [8], in experiment [10], in experiment [15] and in [16] was inactive. Moreover, the Potency entry in experiment [9], in experiment [11], in [12] and in experiment [13] was “inactive” each time.

For `CCN1CN(CC)CN(CC)C1`, the compound was classed as inactive in [1], in experiment [2], in [3], in experiment [4], in experiment [5] and in experiment [6]. The result in experiment [7], in experiment [8], in [10], in [15] and in experiment [16] was inactive. Also, the Potency entry in [9], in experiment [11], in [12] and in experiment [13] was “inactive” in each case.

Regarding `O=C(O)c1c(Cl)ccc(Cl)c1Cl`, the result in experiment [1], in experiment [2], in [3], in experiment [4], in experiment [5] and in experiment [6] was inactive. Also, the compound was called inactive in experiment [7], in experiment [8], in [10], in [15] and in experiment [16]. For the same compound, the Potency result in [9], in experiment [11], in experiment [13] and in experiment [14] was “inactive” each time.

On to `CCCOC(=O)CCCCC(=O)OCCC`, for which the result in experiment [1], in experiment [2], in [3], in [4], in experiment [5] and in experiment [6] was inactive. Moreover, the compound was called inactive in experiment [7], in [8], in experiment [10], in experiment [15] and in experiment [16]. Also, the Potency result in experiment [9], in [11], in [12] and in experiment [14] was “inactive” throughout.

In the case of `CCN(CCC#N)c1ccccc1`, the compound was called inactive in experiment [1], in [2], in [3], in experiment [4], in experiment [5] and in [6]. Further, the compound was classed as inactive in experiment [7], in experiment [8], in experiment [10], in [15] and in [16]. Moreover, the Potency entry in experiment [9], in experiment [11], in experiment [12] and in experiment [13] was “inactive” each time.

As for `CC(C)CCCCCCOC(=O)C1CCCCC1C(=O)OCCCCCCC(C)C` (stereo not drawn), the compound was called inactive in experiment [1], in experiment [2], in experiment [3], in experiment [4], in [5] and in [6]. Moreover, the compound was called inactive in experiment [7], in [8], in [10], in experiment [15] and in [16]. Moreover, the Potency entry in experiment [9], in experiment [11], in [12] and in [14] was “inactive” each time.

Regarding `CC(C)(C)NCCO`, the call in experiment [1], in experiment [2], in [3], in [4], in experiment [5] and in experiment [6] was inactive. Further, the compound was called inactive in experiment [7], in [8], in [10], in [15] and in experiment [16]. Besides, the Potency result in experiment [9], in experiment [11], in experiment [12] and in experiment [14] was “inactive” each time.

Take `C=CCOCC(CO)(COCC=C)COCC=C`: the result in experiment [1], in experiment [2], in [3], in experiment [4], in experiment [5] and in experiment [6] was inactive. Further, the outcome in experiment [7], in experiment [8], in experiment [10], in [15] and in [16] was inactive. Further, the Potency result in [9], in experiment [11] and in [13] was “inactive” throughout.

For the compound `O=C(c1ccc2c(c1)C(=O)OC2=O)c1ccc2c(c1)C(=O)OC2=O`, the compound was classed as inactive in experiment [1], in experiment [2], in [3], in [4], in [5] and in [6]. The compound was called inactive in experiment [7], in experiment [8], in experiment [10], in experiment [15] and in [16]. Further, the Potency entry in [9], in [11], in experiment [12] and in experiment [13] was “inactive” in each case.

For `Cc1nc(C)nc(N2C[C@@H](C)N(c3ccnc([C@@H](C)O)n3)[C@@H](C)C2)n1`, the compound was called inactive in [1], in experiment [2], in experiment [3], in experiment [4], in experiment [5] and in experiment [6]. Besides, the compound was called inactive in experiment [7], in experiment [8], in [10], in [15] and in experiment [16]. The Potency entry in experiment [9], in [11] and in experiment [12] was “inactive” in each case.

Consider `FC(F)(F)/C(=N\OCC1OCCO1)c1ccc(Cl)cc1`, for which the compound was classed as inactive in experiment [1], in experiment [2], in [3], in [4], in experiment [5] and in [6]. Besides, the outcome in experiment [7], in experiment [8], in experiment [10] and in [15] was inactive. Besides, the Potency entry in experiment [9], in experiment [11] and in experiment [12] was “inactive” each time.

These data come from PubChem BioAssay (Tox21).
